Source: PubChem BioAssay
15-hLO inh: qHTS Assay for Inhibitors of 15-hLO (15-human lipoxygenase) | Polyunsaturated fatty acid lipoxygenase ALOX15 (Homo sapiens), P16050 | purified 15hLO-1, xylenol orange hydroperoxide absorbance | Potency, µM (highest dose often 57.1 µM), hits mostly inhibitors | actives 1.4% (n = 74,000) | AID 887, 2007; also: nearly all actives have a fitted effect of over 55% in size
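Purified human 15hLO-1 (40 nM final) in 25 mM Hepes pH 7.5, 0.01% Triton X-100 was preincubated with compound 15 min at room temperature, then reacted 6 min with 50 uM arachidonic acid; hydroperoxide detected by Fe-XO, 573/405 nm absorbance ratio.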
Tau fil binding: qHTS Assay for Tau Filament Binding. actives 2% (n = 71,000). recombinant tau filaments, thioflavin S fluorescence, 15 h; filaments grown with octadecylsulfate alongside compound. Potency, µM (top dose mostly 57.1 µM). Microtubule-associated protein tau (Homo sapiens), P10636;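 also: actives lower thioflavin S fluorescence by blocking filaments or displacing dye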
Target sequence (P10636 whole entry, looked up): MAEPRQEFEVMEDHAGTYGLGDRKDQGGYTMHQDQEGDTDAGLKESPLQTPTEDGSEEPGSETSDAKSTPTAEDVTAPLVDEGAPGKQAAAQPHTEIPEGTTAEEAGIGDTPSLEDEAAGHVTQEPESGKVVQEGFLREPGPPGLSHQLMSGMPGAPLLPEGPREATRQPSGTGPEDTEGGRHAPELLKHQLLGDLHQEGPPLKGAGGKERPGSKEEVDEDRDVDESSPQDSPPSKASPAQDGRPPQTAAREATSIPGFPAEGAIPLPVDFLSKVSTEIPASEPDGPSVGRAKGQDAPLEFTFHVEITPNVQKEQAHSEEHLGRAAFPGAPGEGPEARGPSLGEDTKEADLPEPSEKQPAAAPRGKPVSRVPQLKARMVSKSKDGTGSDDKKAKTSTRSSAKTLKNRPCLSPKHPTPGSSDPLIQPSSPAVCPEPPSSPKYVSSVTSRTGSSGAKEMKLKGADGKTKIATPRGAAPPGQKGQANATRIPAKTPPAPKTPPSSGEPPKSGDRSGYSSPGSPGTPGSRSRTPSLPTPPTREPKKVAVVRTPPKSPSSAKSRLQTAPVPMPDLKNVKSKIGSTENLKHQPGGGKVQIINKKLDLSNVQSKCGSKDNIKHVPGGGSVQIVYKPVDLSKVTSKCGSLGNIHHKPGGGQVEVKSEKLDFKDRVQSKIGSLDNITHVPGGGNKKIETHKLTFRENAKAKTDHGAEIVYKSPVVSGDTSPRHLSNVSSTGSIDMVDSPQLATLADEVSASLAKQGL
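His-tagged recombinant human tau (exons 2, 3 and 10 included), 1 uM, was induced to fibrillize by 30 uM sodium octadecylsulfate with compound present. After 15 h at 37 C, thioflavine S fluorescence (ex 450, em 510 nm) was read.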
Hsp90 Hop PPI: qHTS Assay for Disrupters of an Hsp90 Co-Chaperone Interaction | Potency, µM (titrated, usually from 57 µM) | AID 595, 2007 | actives 0.44% (n = 71,000) | Hsp90 C-terminal peptide / TPR2A (Hop) interaction, human | AlphaScreen TPR2A-His6 binding biotin-Hsp90 C-terminal peptide; active = well fitted curve in either direction with a large enough effect; inconclusive = small, poorly fitted or top-dose-only effect, or another doubt
USP2a inhib: qHTS Assay for Inhibitors of Ubiquitin-specific Protease USP2a | Ubiquitin carboxyl-terminal hydrolase 2 (Homo sapiens), O75604 | USP2a enzymatic assay, qHTS inhibition | Potency, µM (doses to about 38.3 µM), hits mostly inhibitors | actives 0.1% (n = 60,000); also: nearly all actives have a fitted effect of over 60% in size
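USP2 core (20 nM final) was preincubated with compound for 30 min at RT in 20 mM Tris-HCl pH 8.0, 2 mM CaCl2, 2 mM beta-mercaptoethanol; Ub-PLA2 (20 nM) plus NBD C6-HPC (20 uM) then added, fluorescence read after 2.5 h.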
Bst PK mod: Pyruvate Kinase. purified pyruvate kinase, luminescence ATP production; ribose 5-phosphate activator present at AC10. Potency, µM. actives 1.2% (n = 51,000); in the data active = potency below about 11 µM; inconclusive = mostly about 12 µM to 25 µM;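 the screen sought inhibitors and activators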
GBA activity: Glucocerebrosidase; purified enzyme, resorufin glucoside fluorescence (screen aimed at inhibitors), 20 min; Potency, µM; Lysosomal acid glucosylceramidase (Homo sapiens), P04062; actives 1.1% (n = 48,000); in the data active = potency below about 15 µM; inconclusive = mostly about 16 µM to 33 µM;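 also: the screen sought inhibitors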
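Compounds titrated against 0.2 nM normal enzyme, 30 uM resorufin beta-D-glucopyranoside substrate, citrate/phosphate buffer with taurocholate and tween-20, pH 5.9. Reaction ran 20 min at room temperature; fluorescence (Ex 548/Em 600) gave AC50.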
Hits are given with their value; – = inactive; ? = inconclusive; · = no result given; ! = a repeat was not active; [ ] = dose if it differs, or a comment. In the library only some 4.6% were active in any assay of this set; here they are far more common. Unless noted, calls follow the shape of the dose curve; as a rule, active = well fitted curve in the direction sought with a large enough effect; inconclusive = small, poorly fitted or top-dose-only effect, or another doubt; inactive = no such curve, though single readings can be large; an effect the other way counts as inactive or inconclusive.

SMILES	15-hLO inh	Tau fil binding	Hsp90 Hop PPI	USP2a inhib	Bst PK mod	GBA activity
COc1ccc(N2CCN(Cc3cc(=O)oc4ccc(Cl)cc34)CC2)cc1	–	–	–	–	–	–
COc1ccccc1-c1nccc(Nc2ccc(F)cc2)n1	–	16µM	–	–	·	·
O=C1c2ccccc2C(=O)c2c(Nc3ccc4c5c(cccc35)C(=O)c3ccccc3-4)cccc21	–[11.4 µM]	–[11.4 µM]	–[11 µM]	·	·	·
COc1ccccc1C(=O)n1nc(-c2ccc(Cl)cc2)nc1N	12.6µM	–	–	–	–	–
Cn1nc(C(=O)NCC2CCCO2)c2ccccc2c1=O (stereo unspecified)	–	–	–	–	–	–
O=C(c1ccccc1F)N1CCN(c2cccc(C(F)(F)F)c2)CC1	–	–	–	–	–	–
N#C/C(=C\c1ccc(O)c(O)c1)C(=O)NCCCc1ccccc1	2.51µM	–	5.01µM!	–	–	·
c1coc(C2Nc3cccc4cccc(c34)N2)c1	1.6µM	6.3µM	–	?	·	–
O=C(O)CCN1Cc2ccccc2C1=O	20µM	–	–	–	–	–
COc1ccc2c(c1)-c1nc(NC(=O)c3cccs3)sc1CC2	13µM	·	·	·	·	·
CCOC(=O)c1cnc2c(C#N)c(C)nn2c1-c1ccccc1	?	15.8µM	–[2.3 µM]	·	·	·
Cc1cc(C)nc(Nc2nc3ccccc3[nH]2)n1	–	–	–	–	–	–
Oc1ccc(Nc2nc(-c3ccc(O)cc3)cs2)cc1	?	?	–	?	7.96	–
Cc1ccc(S(=O)(=O)N(C)CC(=O)NC2CC(C)(C)NC(C)(C)C2)cc1	–	–	–	–	–	–
COc1ccc(N2CSC3=C(C#N)C(c4ccc(OC)c(OC)c4)CC(=O)N3C2)c(OC)c1 (stereo unspecified)	4µM	20µM	–	·	·	·
COc1ccc2c(c1)C(=O)CC(c1ccccc1F)O2 (stereo unspecified)	?	–	?	–	·	·
COc1ccccc1N1CCN(C[C@@H](C(=O)NC(C)(C)C)c2ccccc2)CC1	16µM	?	–	·	·	·
Cc1ccc(C(=O)c2cn[nH]c2-c2cc(Cl)ccc2O)cc1	20µM	–	–	–	–	–
CN(C)CCNc1c2c(c(C#N)c3nc4ccccc4n13)CCCC2	–	–	–	–	–	·
CCOC(=O)c1sc2nc(-c3ccco3)c3c(c2c1N)CC(C)(C)OC3	16µM	13µM	–	–	–	–
CN(C)c1ncc2nc(-c3ccccc3)c(=O)n(CCc3ccccc3)c2n1	?	–	–	–	·	·
Oc1c(Cl)cc(Cl)c(Cl)c1Cl	–	–	–	·	·	·
CCCc1nc2sc3ccccc3c(=O)c2c(=O)n1Cc1ccco1	–	15.8µM	–	–	·	–
CCS(=O)(=O)N1CCN(C(=O)c2cccc(OC)c2)CC1	–	–	–	–	·	·
O=C(Nc1nc2c(s1)CCCC2)c1cccs1	–	–	–	–	9.7	–
SMILES	15-hLO inh	Tau fil binding	Hsp90 Hop PPI	USP2a inhib	Bst PK mod	GBA activity
O=C(CN1CCCC1)N1c2ccccc2Sc2ccccc21	?	20µM	–	–	–	–
Cn1c(SCCOc2ccccc2Cl)nnc1-c1ccncc1	–	–	–	–	–	?
CCCC(=O)N1CCN(c2ccc(NC(=O)c3cc4ccccc4o3)cc2Cl)CC1	–	–	–	–	–	4.22
COC(=O)COc1ccc2c(=O)c(Oc3ccccc3)c(C)oc2c1	–	–	–	–	·	·
COc1ccc(O)c(-c2cc(-c3cccs3)[nH]n2)c1	25µM	–	–	–	?	–
Nc1cc(-c2ccncc2)c[nH]c1=O	12.6µM	–	–	–	·	·
Oc1ccc(-c2csc(NCc3ccco3)n2)cc1	–	–	–	–	–	–
CO[C@H]1C=CO[C@]2(C)Oc3c(C)c(O)c4c(O)c(c5c(c4c3C2=O)NC2(CCN(CC(C)C)CC2)N=5)=NC(=O)C(C)=CC=C[C@@H](C)[C@@H](O)[C@@H](C)[C@@H](O)[C@@H](C)[C@@H](OC(C)=O)[C@@H]1C	–	1.58µM	–	–	·	·
COc1ccc(C)cc1NC(=O)CSc1nnc(-c2ccc(OC)c(OC)c2)n1N	–	–	–	–	–	–
O=C(O)c1ccc(COc2ccccc2Cl)cc1	–	–	–	–	–	–
COc1ccc(C2CC(=O)N3CN(c4ccc(C)c(Cl)c4)CSC3=C2C#N)cc1OC (stereo unspecified)	3.2µM	–	–	·	·	·
NCCCC(=O)N1c2ccccc2Sc2ccccc21	–	?	–[2.3 µM]	·	·	·
Cn1c(=O)oc2cc(S(=O)(=O)N3CCCC(C(=O)NCC4COc5ccccc5O4)C3)ccc21 (stereo unspecified)	–	–	–[2.3 µM]	·	·	·
O=C(Nc1ccc(-c2cn3ccsc3n2)cc1)C1CC1	–	–	–	–	4.9	–
CCOc1ccc(C(=O)N2CCCN(C(=O)c3ccc(OCC)cc3)CC2)cc1	–	·	·	·	·	·
O=C(NC1CCS(=O)(=O)C1)c1ccc(-c2ccc(Br)cc2)o1 (stereo unspecified)	–	–	–	–	7.77	?
CCCC(C(=O)NCc1ccco1)N(C(=O)CNS(=O)(=O)c1ccccc1)c1ccccc1OC (stereo unspecified)	–	–	–	–	–	15.2
COCCCNC(=O)C(C#N)c1nc2ccccc2nc1N1CCCC1 (stereo unspecified)	·	·	·	·	–	·
O=C(Nc1ccncc1)C1COc2ccccc2O1 (stereo unspecified)	–	–	–	–	–	–
O=C(NCc1cccnc1)c1cccc(C(F)(F)F)c1	–	–	–	–	–	–
COc1ccc2c(c1)c1nnc(SC)nc1n2C	–	–	–	·	–	–
COC(=O)c1ccccc1NC1OC(=O)c2ccccc21 (stereo unspecified)	–	–	–	–	–	–
Cc1cc(OCCCCCNCCO)cc(C)c1Cl	–[11.4 µM]	2.5µM	–[11 µM]	–[7.66 µM]	·	·
CCCc1nc2oc3cc(OC)ccc3c(=O)c2c(=O)n1Cc1ccco1	–	–	–	–	·	–
COc1cccc(Cn2c(=O)c(-c3cccc(F)c3)nc3cncnc32)c1	–	13µM	–	–	·	·
CCOC(=O)C1=C(C)N=c2s/c(=C\c3cccn3C)c(=O)n2C1c1cccc(OC)c1OC (stereo unspecified)	–	–	–	–	·	·
C[C@]12C[C@H](O)[C@H]3[C@@H](CCC4=CC(=O)CC[C@@]43C)[C@@H]1CC[C@@H]2C(=O)CO	–	–	–	–	–	·
N=C1N=C(N)c2cc3ccccc3cc21	–	2.51µM	–	·	·	·
Cc1ccc(-c2nc3c(=O)n(C)c4ccccc4c3o2)cc1	–	–	–	–	0.17	–
Cc1sc2nc3c4ccccc4c(NCc4ccco4)nn3c(=O)c2c1C	–	–	–	–	1.96	?
